The structures appear in SMILES notation. Out of some 2,400 compounds screened, about 1,400 (58%) were called active.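 How the source made its calls: active means inhibition of 30% or more at any tested dose; inconclusive means primary hits over the limit that were never retested; inactive means the rest.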 So high a share suggests a set chosen from earlier hits. The list shows a part of the results.

The nature of the assay: ADP Hunter readout inhibition without MgcRacGAP – biochemical, coupled enzyme counter-screen, artefact control for MgcRacGAP inhibitor project, dose response (AID 624351).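 Further: signal is the ADP detection kit reading of free GDP without any GAP enzyme.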 The conditions noted are these: fluorescence, no MgcRacGAP; series mostly up to 80 µM. For orientation: A counterscreen serves to expose hits that act by an unwanted route or on another target.
With `O=C(Sc1n[nH]c(=O)[nH]c1=O)c1ccccc1`, the IC50 – broadly, the concentration that inhibits the measured activity by half – is “inactive”.
Consider `O=[N+]([O-])c1cccc(CN2CCN(c3cccc4[nH]ccc34)CC2)c1`, for which the IC50 was 46.7 µM (active).
For `O=[N+]([O-])c1ccc(N2CCN(c3ccc(O)cc3)CC2)c(Cl)c1` the value was 40.4 µM (active).
For the compound `CCCC(=O)NC(=S)Nc1cccc2c(O)cccc12`, the IC50 was 46.4 µM (active).
Next, `COc1cc(/C(C)=N/N2CCN(c3ccccc3OC)CC2)ccc1O`: “inactive”; `CN(C)CCCC1Sc2ccccc2Sc2ccccc21` (stereo unspecified): “inactive”; `CCN(CC)CCOC(=O)c1ccc(N/C=C(/C#N)c2nc(-c3ccc4c(c3)OCO4)cs2)cc1`: “inactive”.
For the compound `OCCCCNc1cccc2ccccc12`, the IC50 is 34.5 µM (active).
Next, `O=C(Nc1nc(-c2ccncc2)cs1)C1COc2ccccc2O1` (stereo unspecified): “inactive”; `COc1cc2c(cc1OC)C1(CCCC1)C(N)=C2C#N`: 57.3 µM (active); `COc1ccc(NC(=O)NS(=O)(=O)c2ccc(C)cc2)cc1OC`: 25.5 µM (active).
Next, `CN1/C(=C\C=N\NC(=O)c2ccc(O)cc2)C(C)(C)c2ccccc21`: 74.4 µM (active); `CCOc1cc(/C=N\n2nnnc2N)ccc1O`: 45.1 µM (active).
Next, `CCOC(=O)c1c(NC(=O)CN(C)C2CCN(C)CC2)sc(C(=O)Nc2ccccc2)c1C`: “inactive”.
In the case of `CCC(CC)NCc1ccc2c(c1)c1ccccc1n2CC`, the IC50 result was “inactive”.
On to `CC(=O)Nc1ccc(OC(=O)Cc2ccc(Cl)cc2)cc1`, for which the IC50 entry is “inactive”.
For `CCN1CCN(CCCCOc2ccccc2F)CC1` the value was “inactive”; for `Nc1nc(=S)ss1`, “inactive”.
In the case of `COc1cc(CN2CCN(Cc3ccc(C(F)(F)F)cc3)CC2)cc(OC)c1OC`, the IC50 entry was “inactive”.
Next, `C=CCSC1=NC(=O)/C(=C/c2cccs2)S1`: “inactive”; `O=c1oc2cc(O)ccc2c2oc3cc(O)ccc3c12`: 54.1 µM (active).
For `COc1ccc(NC2CCCN(C(=O)CCN3CCCC3=O)C2)cc1OC` (stereo unspecified) the value was “inactive”; for `CCOc1cc(/C=N/NC(=O)C2CCCC2)ccc1O`, 51.3 µM (active); for `C#CCOCCOCCOCCNc1nc(N2CCN(C(=O)[C@H](CCCN=C(N)N)n3cc(C(N)[C@H](C)CC)nn3)CC2)nc(N2CCN(C(=O)[C@H](CCCN=C(N)N)n3cc(C(N)[C@@H](C)CC)nn3)CC2)n1` (stereo partly specified), “inactive”.
For `CC1(C)OC(=O)C(=NNc2ccc(O)cc2)C(=O)O1` the value was 23.5 µM (active); for `Oc1ccc(/C=C/c2ccc3ccccc3n2)cc1`, 30.7 µM (active); for `CCCCNCC#CCOc1cc(C)ccc1C(C)C`, “inactive”.
As for `COc1ccc(OCCOCCN2CCN(C)CC2)cc1`, the IC50 result was “inactive”.
Next, `Nc1ccc(N2CCN(c3ccccc3)CC2)c(F)c1`: 37.9 µM (active).
For `Oc1ccc(N2CCN(C(c3cccs3)c3nnnn3CCc3ccccc3)CC2)cc1` (stereo unspecified) the value was 45.2 µM (active).
In the case of `CCCCN(C)CCNC(=O)CSCc1ccc(C)cc1`, the IC50 entry was “inactive”.
Next, `CCOc1cc(N2CCOCC2)c(OCC)cc1NCC(=O)N1CCN(Cc2ccccc2)CC1`: “inactive”; `CSc1nc(=S)c2[nH]c(=S)[nH]c2[nH]1`: “inactive”; `C/C(=N\NC(=O)CSCc1ccccc1Cl)c1cc(O)ccc1O`: 25.6 µM (active).
Next, `CN(C)c1ccc(NC2=C([N+](=O)[O-])CS(=O)(=O)C2)cc1`: 51.3 µM (active); `O=C(CNC1CCCCCC1)Nc1ccccc1N1CCOCC1`: “inactive”; `COc1ccc(CN2CCN(Cc3ccc(C(F)(F)F)cc3)CC2)cc1`: “inactive”.
For `Oc1ccc(-c2csc(Nc3ccccn3)n2)cc1` the value was 79.7 µM (active); for `O=c1c2ccccc2sn1-c1cccc(Cl)c1`, “inactive”; for `CCOC(=O)c1c(C)[nH]sc1=S`, 44.3 µM (active).
Take `Cc1cc(NC(=O)c2sc3ccccc3c2O)no1`: the IC50 is 74.8 µM (active).
For `COc1cc(N2C(=O)C=CC2=O)ccc1N1C(=O)C=CC1=O` the value was “inactive”; for `Cc1cccc(NC2=C(C#N)C(=O)NC3(CCCC3)S2)c1`, “inactive”; for `CCc1nn(C(C)C(=O)N2CCN(c3ccc(OC)cc3)CC2)c(=O)c2cc3occc3n12` (stereo unspecified), “inactive”.
For `CCN(CC)c1ccc(N=Cc2c(C)[nH]c3ccccc23)cc1` the value was 41.6 µM (active); for `NC1=NC(=O)S/C1=C\c1ccc(O)cc1`, 20.2 µM (active); for `COc1cc(/C=N/NC(=O)c2cc(C)oc2C)ccc1O`, 49.8 µM (active).
For `Oc1ccc(/C=N/Nc2cc(N3CCOCC3)nc(N3CCOCC3)n2)cc1` the value was 49.2 µM (active); for `O=[N+]([O-])c1cccc(SSc2cccc([N+](=O)[O-])c2)c1`, “inactive”.
Turning to `CCN1CCN(C(C)C(=O)NC2CCCCC2)CC1` (stereo unspecified), the IC50 result was “inactive”.
Next, `Cc1ccc2nc(/C(C#N)=C/c3ccc(O)c(O)c3)[nH]c2c1`: 26.8 µM (active).
For `COC1=C(Br)C(=O)c2nc(C)ccc2C1=O` the value was “inactive”.
In the case of `O=C(CCC1CCCC1)N1CCN(C2CCCC2)CC1`, the IC50 entry was “inactive”.
For `CC1CCN(S(=O)(=O)c2ccc3c(c2)C(Cl)(Cl)C(=O)N3)CC1` the value was “inactive”; for `CCOc1cc(N2CCOCC2)c(OCC)cc1NC(=O)c1ccc(C)s1`, 65.1 µM (active); for `CCN(C=NC1=NN(c2cccc(C(F)(F)F)c2)CC1)CC`, 33 µM (active).
On to `CC(=O)Nc1ccc(N=Nc2ccc(O)cc2)cc1`, for which the IC50 is 24.5 µM (active).
Take `COc1ccccc1OCC#CCn1ccnc1`: the IC50 entry was “inactive”.
Next, `Cc1cccc(-c2n[nH]c(=S)n2/N=C/c2ccco2)c1`: 78.9 µM (active); `O=C(/C=C/Nc1ccc(Nc2ccccc2)cc1)c1cccs1`: “inactive”; `CCCC(=Nc1ccc(N)cc1)C1=C(O)C(C(=O)OC)C(C)(C)CC1=O` (stereo unspecified): 14.8 µM (active).
For `CCOC(=O)CSc1nc(N)c(C(=O)Nc2ccc(N(C)C)cc2)s1` the value was 32.8 µM (active); for `CCc1c(C)nc(N2CCN(c3ccc(OC)cc3)CC2)[nH]c1=O`, “inactive”; for `S=C(NCc1ccco1)NCc1ccco1`, “inactive”.
Consider `O=C(C1CCN(Cc2cc(Cl)ccc2O)CC1)N1CCN(Cc2ccccc2)CC1`, for which the IC50 entry is “inactive”.
For the compound `Oc1ccc(Cl)cc1N=Cc1sc2ccccc2c1Cl`, the IC50 is 21.4 µM (active).
Take `Clc1ccccc1CNCc1ccc2c(c1)OCO2`: the IC50 result was “inactive”.
Take `CCN(CC)S(=O)(=O)c1cccc(C(=O)N/N=C/c2ccc(OC)c(O)c2)c1`: the IC50 is 81.2 µM (active).
As for `COc1ccc(NC(=O)CNCc2cccs2)c(OC)c1`, the IC50 entry is “inactive”.
`COc1cc(/C=C/C(=O)OCC(=O)N2CCN(C(=O)c3ccco3)CC2)ccc1O`: the IC50 is 33.8 µM (active).
Next, `Cc1cc(C)c(OCCCCNCc2ccccc2)c(Cl)c1`: “inactive”.
Next, `CCNc1nc(NCC)nc(N/N=C/c2ccc(O)c(O)c2)n1`: 50.4 µM (active); `COc1cc(CCNC2=CC(=O)c3ncccc3C2=O)ccc1O`: 70.9 µM (active); `COc1cc(/C=N/NC(=O)c2cccc(N3CCCC3=O)c2)ccc1O`: 34.1 µM (active).
Next, `O=C1ON=C(c2ccccc2)/C1=C/c1ccco1`: “inactive”; `O=C(/C=C/c1ccco1)NC(=S)Nc1ccc(C(=O)O)cc1`: “inactive”.
Consider `O=C(Cc1coc2cc(O)ccc12)N1CCN(S(=O)(=O)c2ccc(Br)cc2)CC1`, for which the IC50 was 21.6 µM (active).
Next, `O=C1CCCC(O)=C1C=Nc1ccc(O)cc1`: 18.6 µM (active); `Oc1ccc(C2=Nn3c(nnc3-c3ccco3)SC2)cc1O`: 14.2 µM (active).
As for `O=C(Nc1ccccc1Cl)Oc1ccc(-c2ccccc2)cc1`, the IC50 was 14.1 µM (active).
With `CC(C)(C)c1cc(Cl)ccc1OCCOCCN1CCCC1`, the IC50 result is “inactive”.
For `COc1cc(/C(C)=N/NC(=O)Cc2c(C)[nH][nH]c2=O)ccc1O` the value was 70.3 µM (active); for `O=C1C(Cl)=C(NCCc2ccccc2)C(=O)c2ccccc21`, “inactive”; for `Cc1nnc(N=c2ssnc2Cl)o1`, “inactive”.
For `CCOc1cc(CNc2ccc(N3CCCCC3)cc2)cc(Br)c1OCC(=O)NC(C)(C)C` the value was 20.4 µM (active); for `O=C1NC(=S)NC1=Cc1ccco1`, “inactive”; for `Cc1ccc(C)c(OCC(O)CN2CCC(C)CC2)c1C` (stereo unspecified), “inactive”.
For `COc1ccccc1CN1CCN(C(=O)c2ccncc2)CC1` the value was “inactive”; for `COc1cccc(CNCc2ccco2)c1O`, “inactive”.
Regarding `O=C(CN1CCCCCC1)NCC1CCCO1` (stereo unspecified), the IC50 entry is “inactive”.
As to `Nc1sc(-c2ccccc2)c(Cc2ccccc2)c1C(=O)O`, the IC50 is 70.5 µM (active).
Next, `C=CCc1cccc(Cl)c1OCCCNC1CCCC1`: “inactive”.
Next, `Nc1cc([N+](=O)[O-])ccc1Nc1ccc(O)cc1`: 36.7 µM (active); `CN=c1scc(C)n1/N=C/c1ccc(O)cc1O`: 10.1 µM (active).
On to `COc1cc(/C=C2/SC(=S)N(c3c(C)n(C)n(-c4ccccc4)c3=O)C2=O)ccc1O`, for which the 50% inhibitory concentration (IC50) is 48.2 µM (active).
For `CC1(C)CC(=O)C2=C(C1)Nc1ccccc1S2` the value was 23.1 µM (active); for `Cn1nccc1C(=O)Nc1ccc(OC(=O)c2ccnn2C)cc1`, “inactive”; for `Brc1csc(C=Nc2ccc3c(c2)OCCOCCOCCOCCO3)c1`, 70.1 µM (active).
Take `Cc1cccc(NC(=O)CCC(=O)N/N=C/c2ccc(O)cc2O)c1`: the IC50 was 72.4 µM (active).
Next, `COc1ccccc1/C=C(/C(=O)OCC(=O)Nc1ccc(N(C)C)cc1)c1ccccc1`: 66.3 µM (active).
For `COCCNC(=O)CN(C(=O)Cn1nnc2ccccc21)c1ccc(C)cc1` the value was “inactive”.
With `COc1cc(C=NNC(=O)c2ccccc2-n2cccc2)ccc1O`, the IC50 is 36.4 µM (active).
Next, `Cc1cc(O)ccc1N=Cc1c(C(F)(F)F)[nH][nH]c1=O`: 32.8 µM (active); `COc1cc(/C=N/N=C(\N)c2nonc2N)ccc1O`: 30.3 µM (active).
Next, `CCN1CCN(CCCOc2ccc(Cl)cc2Br)CC1`: “inactive”; `Cc1cc(-c2ccccc2)nc(N/N=C/c2ccc(O)cc2O)n1`: 61.3 µM (active).

The values are drawn from PubChem BioAssay AID624351 (Southern Research Specialized Biocontainment Screening …, 2012).
